# BJeLR viab HTS – BJeLR cell viability reduction; BJeLR fibroblasts viability, CellTiterGlo ATP luminescence, 48 h; HRASV12, hTERT and SV40 LT/ST transformed; viability loss activity score, % (test concentration not listed); 0.64% of 30,000 active; in the data active = viability loss activity score above about 50%;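 note: higher score means fewer live cells and less ATP luminescence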
# A1 inh – inhibitors of A1; MEF A1-2A-BIM cells, caspase-Glo luminescence, 3 h; percent of clofoctol signal, DMSO as zero; caspase activation, % (no concentration beside the values); 0.51% of 21,000 active; AID 2241;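 active = most replicate scores above 10, or exactly half above 10 with mean activity above 10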;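 note: effector caspase 3 and 7 activity cleaving a DEVD luciferin substrate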
# Numbers stand for hits; . = inactive; / = no result given. An excerpt weighted towards active compounds, which were near 0.9% of everything screened.
SMILES,BJeLR viab HTS,A1 inh
Cc1ccnc(Nc2nc3ccccc3o2)n1,49.8,/
CC(=O)O[C@H]1[C@H](Oc2ccccc2COC(=O)C2(O)C=CCCC2=O)O[C@H](CO)[C@@H](O)[C@@H]1O (stereo not given in full),.,.
Cc1cc(NC(=O)c2ccc3c(c2)NC(=O)c2ccccc2S3)ccc1Br,.,15.3
Cc1ccc(SCc2cc(=O)[nH]c(Nc3nc(C)c4ccccc4n3)n2)cc1,.,.
S=C(SCSc1nc2ccccc2s1)N1CCCCC1,.,.
CCC(C)NC(=O)c1cc(-c2ccc(F)cc2)no1 (stereo not given),.,.
CSc1cccc(NC(=O)CSc2ncccc2C(=O)OC(C)C)c1,.,.
N#CCSc1nc2ccccc2c(=O)n1CCCC(=O)NCc1ccco1,.,.
COc1cccc2c1C(=O)c1c(O)c3c(c(O)c1C2=O)C[C@@](O)(C(=O)CO)C[C@@H]3OC1CC(N)C(O)C(C)O1 (stereo not given in full),105.7,14.7
O=C1C(Nc2ccccc2)=CC(=O)c2ncccc21,69.1,.
CCc1ccc2nc(Nc3nc4ccccc4c(=O)[nH]3)nc(C)c2c1,87.2,.
Cc1nc(Oc2ccc3c(C)cc(=O)oc3c2)c2c3c(sc2n1)CCC3,.,.
Nc1nc(Cl)nc2c1ncn2C1OC(CO)[C@H](O)[C@H]1F (stereo not given in full),53.6,.
O=C(O[C@H]1[C@H](Oc2ccccc2COC(=O)C2(O)C=CCCC2=O)O[C@H](CO)[C@@H](O)[C@@H]1O)c1ccccc1 (stereo not given in full),57.7,.
O=C(NCCCN1CCN(c2ccc(F)cc2)CC1)c1cccn2c(=O)c3ccccc3nc12,.,/
COC(CN(C)S(=O)(=O)c1ccc2c(c1)oc(=O)n2C)OC,.,/
COc1cccc2c1C(=O)c1ccc3c(c1C2=O)C(=O)CC(C)(O)C3 (stereo not given),.,.
c1ccc(Nc2nc(Nc3ccccc3)nc(N3CCc4ccccc4C3)n2)cc1,.,/
COc1cccc2c1C(c1ccc3c(c1O)C(=O)CC(C)C3O)OC2=O (stereo not given),.,.
CCc1ccc(NC(=O)c2cc3ccccc3oc2=O)cc1,.,.
CCN(CC)C(=O)c1cc(-c2ccc(OC)c(OC)c2)on1,.,/
O=C1Nc2ccccc2/C1=C\c1c(Cl)[nH]c2ccccc12,.,.
N#CCSc1nc2cc(C(=O)NCc3ccccc3)ccc2c(=O)n1CCc1ccccc1,.,21.7
CC(C)N1CN=C(Nc2nc3ccccc3o2)NC1,.,.
Cc1cc(C)cc(NC(=O)c2ccc3c(c2)NC(=O)c2ccccc2S3)c1,.,.
SMILES,BJeLR viab HTS,A1 inh
O=C1Nc2ccccc2/C1=C/C(=O)c1ccc(Cl)cc1,64.7,65.2
COc1cccc2c1C(=O)c1c(O)c3c(c(O)c1C2=O)C[C@@](O)(C(=O)CO)C[C@@H]3O[C@H]1C[C@H](N)[C@H](O)[C@H](C)O1,108.7,16.4
CN1C(=O)[C@@]2(Cc3ccccc3)SSS[C@]1(CO)C(=O)N2C,87.1,31.1
Cc1nc(Oc2ccc(NC(=O)c3ccccc3)cc2)c2c3c(sc2n1)CCC3,.,28.8
CCC(NS(=O)(=O)c1cc(C)ccc1OC)C12CC3CC(CC(C3)C1)C2 (stereo not given),.,.
CC(C)(C)n1nc(-c2ccc(Cl)cc2)c2c(N)ncnc21,.,12.9
Nc1nc(Cl)nc2c1ncn2C1C[C@@H](O)C(CO)O1 (stereo not given in full),.,.

# Compound activity (PubChem BioAssay)
